Most compounds without a hit are left out; they make up all but 2.1% or so of the library.
SMARCA2 act – SMARCA2 function activation, primary screen. 370,000 compounds, 1% hits. activation, % at 9.1 µM. MG213 cells, MMTV-luciferase reporter, dexamethasone, overnight; in the data active = activation above about 7.8%
MsrA inh – inhibits bovine methionine sulfoxide reductase A. purified bovine MsrA, absorbance read-out. inhibition, % at 15.5 µM. 360,000 compounds, 0.75% hits; in the data active = inhibition above about 4.5%
MsrA act – activates bovine MsrA enzyme. purified bovine MsrA, absorbance read-out. activation, % at 10.6 µM. 360,000 compounds, 0.3% hits. AID 602163; in the data active = activation above about 7.5%
ABCB6 inh 2 – human ABCB6 transporter inhibition; Q9NP58; K562-ABCB6 porphyrin accumulation, flow cytometry, 1 h; hits give low values; fluorescence ratio to DMSO, % at 10 µM; 360,000 compounds, 0.19% hits; AID 602162;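 active = fluorescence ratio to DMSO below 75%, the collection mean minus 3 SD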;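 also: signal is porphyrin accumulated inside mitochondria; lower ratio means ABCB6 inhibition with less porphyrin fluorescence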
Target sequence (Q9NP58 whole entry, looked up): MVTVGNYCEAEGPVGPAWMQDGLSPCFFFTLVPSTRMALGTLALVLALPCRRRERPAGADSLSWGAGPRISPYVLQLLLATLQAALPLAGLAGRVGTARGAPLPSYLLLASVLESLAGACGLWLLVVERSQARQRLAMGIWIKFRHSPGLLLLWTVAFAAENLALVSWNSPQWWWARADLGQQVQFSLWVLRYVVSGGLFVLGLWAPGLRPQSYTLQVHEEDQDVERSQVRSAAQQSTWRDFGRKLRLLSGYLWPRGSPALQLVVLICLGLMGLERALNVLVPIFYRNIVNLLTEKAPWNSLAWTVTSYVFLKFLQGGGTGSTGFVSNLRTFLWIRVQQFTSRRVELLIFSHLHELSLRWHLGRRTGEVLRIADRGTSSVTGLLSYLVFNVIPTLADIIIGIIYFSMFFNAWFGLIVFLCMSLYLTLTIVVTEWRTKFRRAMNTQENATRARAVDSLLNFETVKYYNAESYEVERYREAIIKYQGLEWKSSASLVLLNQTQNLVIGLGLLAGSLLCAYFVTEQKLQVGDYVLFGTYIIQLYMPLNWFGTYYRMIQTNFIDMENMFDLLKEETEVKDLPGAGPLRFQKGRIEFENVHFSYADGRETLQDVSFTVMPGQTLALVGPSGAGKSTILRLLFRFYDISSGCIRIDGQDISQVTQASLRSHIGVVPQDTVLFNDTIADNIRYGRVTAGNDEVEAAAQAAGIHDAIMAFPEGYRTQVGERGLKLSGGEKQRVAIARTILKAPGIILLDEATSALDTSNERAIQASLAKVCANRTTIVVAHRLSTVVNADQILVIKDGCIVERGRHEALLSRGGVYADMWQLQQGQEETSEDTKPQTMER
SMARCA2 act conf – SMARCA2 activation, confirmation screen. shares compounds with SMARCA2 act. MG213 cells, MMTV-luciferase with dexamethasone, luminescence, overnight; MG213 cells expressing E1A, Rb sequestered; DMSO wells 0%, reference activator 100%. activation, % at 9.1 µM. 3,500 compounds, 30% hits. AID 652260;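 active = activation above its plate's cutoff, the mean activation of tested wells plus 3 SD, cut at about 7.9% in these data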
GAL4-VP16 Luc – activates GAL4-VP16 luciferase, flagging SMARCA2 activator hits | shares compounds with SMARCA2 act | HEK293 GAL4-VP16 pG5luc reporter, luciferase luminescence; scaled: DMSO wells 0%, SAHA wells 100% | activation, % at 9.1 µM | 3,500 compounds, 41% hits;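 active = activation above the solvent-only control well mean plus 3 SD, averaged across control plates, cut at about 5.2% in these data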
A number is an active result.

Screening CCOc1ccc(-n2c(SCC(=O)Nc3ccccc3-c3ccccc3)nnc2-c2ccncc2)cc1 returned SMARCA2 act inactive.
COc1ccc(C(CC(=O)Nc2nccs2)n2cccc2)cc1 (stereo not drawn) was read as SMARCA2 act 8.1, MsrA inh inactive, MsrA act inactive, ABCB6 inh 2 inactive, SMARCA2 act conf inactive and GAL4-VP16 Luc 10.0.
COC(=O)c1ccc(Cn2ccc3ccc(-c4ccc5ccn(C(=O)c6cccc(OC)c6)c5c4)cc32)cc1 was read as SMARCA2 act inactive.
For COc1cccc(C(=O)Nc2cc(=O)n(C)c(=O)n2C)c1OC the results were SMARCA2 act 8.3, MsrA inh inactive, MsrA act inactive, ABCB6 inh 2 inactive, SMARCA2 act conf inactive and GAL4-VP16 Luc inactive.
For Cn1c2ccccc2c(=O)c2ccc(NCc3ccc4c(c3)OCO4)cc21 the results were SMARCA2 act inactive, MsrA inh inactive, MsrA act inactive and ABCB6 inh 2 inactive.
`COC(=O)[C@]12C[C@H](CC(=O)NCCCN3CCCC3=O)C(=O)N(Cc3ccco3)C1=C[C@H](C1CCCC1)O[C@@H]2C` gave SMARCA2 act inactive.
`COc1ccc(C2C(C(=O)N3CCN(C=O)CC3)CC(=O)N2c2ccc(OC)cc2)cc1` (stereo not drawn) gave SMARCA2 act inactive.
`COc1ccc(NC(=O)c2cnc3sccn3c2=O)cc1` gave SMARCA2 act 8.3, MsrA inh inactive, MsrA act inactive, ABCB6 inh 2 inactive, SMARCA2 act conf inactive and GAL4-VP16 Luc 5.2.
Screening O=C(CSc1nnc(CNC(=O)c2ccccc2)o1)NCCc1ccccc1 returned SMARCA2 act inactive, MsrA inh inactive, MsrA act inactive and ABCB6 inh 2 inactive.
Screening O=C(CSc1nc2c(c(=O)[nH]1)CCC2)Nc1ccc(F)cc1 returned SMARCA2 act inactive, MsrA inh inactive, MsrA act inactive and ABCB6 inh 2 inactive.
`COC(=O)[C@]1(C#N)CC(=O)N(c2ccccc2)[C@@H]1c1ccccc1` gave SMARCA2 act inactive.
COc1ccc(-c2csc3nc(C)n(-n4cccc4)c(=O)c23)cc1OC was read as SMARCA2 act 9.1, MsrA inh inactive, MsrA act inactive, ABCB6 inh 2 inactive, SMARCA2 act conf inactive and GAL4-VP16 Luc inactive.
`CCCc1nc(SCC(=O)c2ccc(F)cc2)c2ccccc2n1` gave SMARCA2 act 8.3, MsrA inh inactive, MsrA act inactive, ABCB6 inh 2 inactive, SMARCA2 act conf inactive and GAL4-VP16 Luc inactive.
Screening C/C(=N\O)c1c(O)cc(-c2ccccc2)n(-c2ccccc2)c1=O returned SMARCA2 act inactive, MsrA inh inactive, MsrA act inactive and ABCB6 inh 2 inactive.
`CCOc1ccccc1N(CC(=O)Nc1ccc(S(=O)(=O)N2CCOCC2)cc1)S(C)(=O)=O` gave SMARCA2 act 12, MsrA inh inactive, MsrA act inactive, ABCB6 inh 2 inactive, SMARCA2 act conf inactive and GAL4-VP16 Luc inactive.
O=C(CCCN1C(=O)S/C(=C\C=C\c2ccccc2)C1=O)Nc1ccc(C(=O)O)cc1 was read as SMARCA2 act 8.5, MsrA inh inactive, MsrA act inactive, ABCB6 inh 2 inactive, SMARCA2 act conf inactive and GAL4-VP16 Luc inactive.
`CCN(C)C1CN(Cc2cn(Cc3cccc(Cl)c3)nn2)S(=O)(=O)C1` (stereo not drawn) gave SMARCA2 act inactive, MsrA inh inactive, MsrA act inactive and ABCB6 inh 2 inactive.
Screening CCN1CCN(c2ccc(S(=O)(=O)N3CCOCC3)cc2NC(=O)/C=C/c2ccc([N+](=O)[O-])cc2)CC1 returned SMARCA2 act 11, MsrA inh inactive, MsrA act inactive, ABCB6 inh 2 inactive, SMARCA2 act conf 35 and GAL4-VP16 Luc inactive.
Screening COCc1cc(=O)n2[nH]c(-c3ccc(C)cc3)cc2n1 returned SMARCA2 act 10.0, MsrA inh inactive, MsrA act inactive, ABCB6 inh 2 inactive, SMARCA2 act conf 8.9 and GAL4-VP16 Luc inactive.
Cn1c2ccccc2c(=O)c2cc(NCCCN3CCOCC3)ccc21 was read as SMARCA2 act 15, MsrA inh inactive, MsrA act inactive, ABCB6 inh 2 inactive, SMARCA2 act conf 18 and GAL4-VP16 Luc 8.7.
`O=C(/C=C(\Nc1ccccc1)c1ccccc1)c1ccccc1` gave SMARCA2 act inactive and MsrA inh inactive.
For Cc1cc(NC(=O)c2ccco2)ccc1NC(=O)c1ccco1 the results were SMARCA2 act 9.7, MsrA inh inactive, MsrA act inactive, ABCB6 inh 2 inactive, SMARCA2 act conf inactive and GAL4-VP16 Luc inactive.
`CCc1ccc2[nH]c(=O)c(C(c3nnnn3CC3CCCO3)N3CCCc4ccccc43)cc2c1` (stereo not drawn) gave SMARCA2 act inactive, MsrA inh inactive, MsrA act inactive and ABCB6 inh 2 inactive.
For O=C(Nc1cnc2sccn2c1=O)c1ccccc1Cl the results were SMARCA2 act 8.0, MsrA inh inactive, MsrA act inactive, ABCB6 inh 2 inactive, SMARCA2 act conf 15 and GAL4-VP16 Luc 11.
For Oc1ccc2ccccc2c1C=Nn1c(-c2n[nH]c3c2CCC3)n[nH]c1=S the results were SMARCA2 act inactive.
For COc1ccc(-c2cc(C(=O)N3CCCCC3)no2)cc1OC the results were SMARCA2 act 8.7, MsrA inh inactive, MsrA act inactive, ABCB6 inh 2 inactive, SMARCA2 act conf inactive and GAL4-VP16 Luc 5.3.
For CCCCCn1nnnc1C1c2ccccc2OCC(=O)N1Cc1ccco1 (stereo not drawn) the results were SMARCA2 act 10.3, SMARCA2 act conf inactive and GAL4-VP16 Luc inactive.
`O=[N+]([O-])c1ccc(N2CCN(S(=O)(=O)c3ccc(Cl)cc3)CC2)cc1NCc1cccnc1` gave SMARCA2 act inactive, MsrA inh inactive, MsrA act inactive and ABCB6 inh 2 inactive.
For Cc1ccc(-c2ccnc(-c3ccc(O)cc3)n2)cc1 the results were SMARCA2 act inactive, MsrA inh inactive, MsrA act inactive and ABCB6 inh 2 inactive.
For Cc1ccc(NC(=S)N(CCCN2CCCC(C)C2)Cc2ccco2)cc1C (stereo not drawn) the results were SMARCA2 act 9.2, MsrA inh inactive, MsrA act inactive, ABCB6 inh 2 inactive, SMARCA2 act conf inactive and GAL4-VP16 Luc inactive.
For CC(C)COc1ccc(C(=O)N(Cc2ccco2)C2CCS(=O)(=O)C2)cc1 (stereo not drawn) the results were SMARCA2 act inactive, MsrA inh inactive, MsrA act inactive and ABCB6 inh 2 inactive.
For COc1ccccc1NS(=O)(=O)c1cc(NC(=O)/C=C/c2cccs2)ccc1N1CCOCC1 the results were SMARCA2 act 18, MsrA inh inactive, MsrA act inactive, ABCB6 inh 2 inactive, SMARCA2 act conf 9.2 and GAL4-VP16 Luc inactive.
Screening O=C(COc1cccc2cccnc12)Nc1nccs1 returned SMARCA2 act 9.2, MsrA inh inactive, MsrA act inactive, ABCB6 inh 2 inactive, SMARCA2 act conf 9.0 and GAL4-VP16 Luc 12.2.
Screening Cc1ccc(-c2c(NC(=O)c3ccccc3)nc3ncccn23)cc1 returned SMARCA2 act inactive.
